The values below come from PubChem BioAssay (EPA / NIEHS).

The target of assay [1] is Estrogen receptor (Homo sapiens) (UniProt P03372). Briefly: CCTE_Deisenroth_AIME_384WELL_LUC_Active: CCTE's 384-well Estrogen Receptor Transactivation Assay with AIME metabolic competence (ERTA luciferase; metabolism positive), Deisenroth Lab (AID 2284030). In outline:
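AIME metabolism-positive mode: chemicals 0.002 - 200 uM, 2 h with alginate-bound PB/BNF-induced rat S9 → medium to VM7Luc4E2 ERTA, 24 h → luciferase. Positive fit vs 17beta-estradiol; n=4 typical.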

Assay [2] shares this target. Description: CCTE_Deisenroth_AIME_384WELL_LUC_Inactive: CCTE's 384-well Estrogen Receptor Transactivation Assay without AIME metabolic competence (ERTA luciferase; metabolism negative), Deisenroth Lab (AID 2284038).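 Note: hits raise estrogen receptor luciferase signal so potencies reflect agonists.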 In outline:
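Chemicals (10-point series, 0.002 - 200 uM) were incubated 2 hours with alginate-water microsphere lids lacking S9, then the conditioned medium was transferred to VM7Luc4E2 breast cells for 24 hour. Luciferase induction was read by bioluminescence, fitted upward relative to 17beta-estradiol.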

The target is the same in assay [3]. Briefly: CCTE_Deisenroth_AIME_384WELL_LUC_Shift: CCTE's 384-well Estrogen Receptor Transactivation Assay with AIME metabolic competence data shift (ERTA luciferase; difference in metabolism positive and negative), Deisenroth Lab (AID 2284041; active = hit-call score of the fitted dose curve at least 0.9, where 1 is the maximum; inactive = score below 0.9;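 note: shift is response with S9 minus without S9 so positive means metabolism raised ER signal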). The method in brief:
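Here, parent compounds undergo 2 h phase I metabolism by PB/BNF-induced rat S9 before 24 h transactivation in VM7Luc4E2 cells; the curve models S9-positive minus S9-negative response over a 10-point series.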

A short description of assay [4]: CCTE_Deisenroth_AIME_96WELL_CTox_Active: Cytotoxicity Assessment (CTOX) in CCTE's 96-well Estrogen Receptor Transactivation Assay with AIME metabolic competence (metabolism positive), Deisenroth Lab (AID 2284028). The method in brief:
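Chemicals (0.002–200 uM) were first incubated 2 h with alginate-immobilized phenobarbital/beta-naphthoflavone-induced male rat liver S9; conditioned medium then went onto VM7Luc4E2 cells for 24 h, with viability read by protease-substrate fluorescence, fitted bidirectionally.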

The nature of assay [5]: CCTE_Deisenroth_AIME_96WELL_CTox_Inactive: Cytotoxicity Assessment (CTOX) in CCTE's 96-well Estrogen Receptor Transactivation Assay without AIME metabolic competence (metabolism negative), Deisenroth Lab (AID 2284029). In outline:
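Chemicals (10-point series, 0.002-200 uM) were incubated 2 h with alginate-water microspheres lacking S9. The conditioned medium was then transferred onto VM7Luc4E2 cells for 24 h. Viability was measured by protease-substrate cleavage to a fluorescent probe, with loss of signal fitted bidirectionally; n≥4 experimental replicates.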

The nature of assay [6]: CCTE_Deisenroth_AIME_384WELL_CTox_Active: Cytotoxicity Assessment (CTOX) in CCTE's 384-well Estrogen Receptor Transactivation Assay with AIME metabolic competence (metabolism positive), Deisenroth Lab (AID 2284037).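 Note: activity means signal loss indicating cell death.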 In outline:
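VM7Luc4E2 breast cells received medium pre-incubated 2 h with chemical over alginate microspheres holding induced male Sprague Dawley rat liver S9; viability read 24 h later by protease-substrate fluorescence. Loss of signal, bidirectional fit, 0.002–200 uM.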

The nature of assay [7]: CCTE_Deisenroth_AIME_384WELL_CTox_Inactive: Cytotoxicity Assessment (CTOX) in CCTE's 384-well Estrogen Receptor Transactivation Assay without AIME metabolic competence (metabolism negative), Deisenroth Lab (AID 2284039).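 Note: cell viability via live-cell protease substrate cleaved to fluorescent probe; cells exposed 24 h to medium preincubated 2 h with alginate-water beads without S9.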 The method in brief: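 VM7Luc4E2 cells, metabolism-negative arm: test chemicals (0.002–200 uM, 10 points) pre-incubated 2 h with alginate-water microspheres, then medium transferred to cells for 24 h. Viability read as protease-substrate cleavage to fluorescent probe; loss-of-signal, bidirectional fitting.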

The nature of assay [8]: CCTE_Shafer_MEA_dev_firing_rate_mean: CCTE's Neural Network Formation Assay for Mean Firing Rate, Shafer Lab (AID 2284031; active = hit-call score of the fitted dose curve at least 0.9, where 1 is the maximum; inactive = score below 0.9;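 for AC50: curve fitted for loss of firing so AC50 reflects decreased mean firing rate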). The method in brief: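 Primary rat cortical neurons on 48-well, 16-electrode MEAs (PEI-coated, laminin at plating), exposed from day 0 with compound renewed at DIV 5 and 9. Spikes recorded DIV 5, 7, 9, 12; well-mean firing rate collapsed to trapezoidal AUC, loss-of-signal vs DMSO.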

Assay [9] in a line: CCTE_Shafer_MEA_dev_per_burst_spike_percent: CCTE's Neural Network Formation Assay for Percent of Spikes in a Burst, Shafer Lab (AID 2284032; active = hit-call score of the fitted dose curve at least 0.9, where 1 is the maximum; inactive = score below 0.9;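 for AC50: fitted as a decrease in burst spike percentage below DMSO baseline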). The method in brief:
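Rat primary cortical neurons on 16-electrode MEA wells, dosed from plating day 0 for 12 days with renewal on DIV 5 and 9; spikes-in-bursts percentage averaged over bursting electrodes, collapsed as AUC across days 5, 7, 9, 12; loss direction versus DMSO.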

Assay [10] in a line: CCTE_Shafer_MEA_dev_active_electrodes_number: CCTE's Neural Network Formation Assay for Number of Active Electrodes, Shafer Lab (AID 2284040).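 For AC50: potency for loss of active electrodes versus DMSO so lower counts are hits.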 The method in brief:
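Rat cortical primary cultures, 1.5 x 10^5 cells/well, PEI-coated MEA, laminin drop. Continuous exposure DIV 0–12; full media/compound change DIV 5, 9. Readout: electrodes with mean firing ≥5 spikes/min; AUC across days; loss vs DMSO.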

Assay [11] is described as follows: CCTE_Shafer_MEA_dev_burst_rate: CCTE's Neural Network Formation Assay for Burst Rate, Shafer Lab (AID 2284042; active = hit-call score of the fitted dose curve at least 0.9, where 1 is the maximum; inactive = score below 0.9;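 for AC50: potency for loss of burst rate below DMSO control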). The method in brief:
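Primary rat cortical neurons on PEI-coated 48-well MEA plates (laminin added with cells at plating) (16 electrodes/well), exposed from plating to day 12, dosing renewed at DIV 5 and 9. Burst rate averaged over active electrodes, recorded DIV 5, 7, 9, 12, summarized as AUC; loss versus DMSO.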

For assay [12], the target named is Estrogen receptor (Homo sapiens) (UniProt P03372). Description: CCTE_Deisenroth_AIME_96WELL_LUC_Active: CCTE's 96-well Estrogen Receptor Transactivation Assay with AIME metabolic competence (ERTA luciferase; metabolism positive), Deisenroth Lab (AID 2284023). In outline:
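Chemicals pre-incubated 2 h with alginate-immobilized phenobarbital/beta-naphthoflavone-induced male Sprague Dawley rat liver S9, then medium transferred to VM7Luc4E2 cells for 24 h luciferase read-out. 10-point series 0.002 - 200 uM; fitted relative to 17beta-estradiol.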

Assay [13] has the same target. Description: CCTE_Deisenroth_AIME_96WELL_LUC_Inactive: CCTE's 96-well Estrogen Receptor Transactivation Assay without AIME metabolic competence (ERTA luciferase; metabolism negative), Deisenroth Lab (AID 2284025). The method in brief: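 VM7Luc4E2 breast cells, luciferase read 24 h after dosing with medium pre-incubated 2 h on alginate-water lids (metabolism negative). 10-point series 0.002–200 uM, single technical replicate, n≥4; fit relative to 17beta-estradiol.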

Records with an inconclusive call do not appear. Activity calls are given as the source filed them. Rule for the calls, unless noted: active = hit-call score of the fitted dose curve at least 0.9, where 1 is the maximum; inconclusive = response in the unintended direction; inactive = score below 0.9.

Estrogen receptor (Homo sapiens), sequence (P03372 whole entry, looked up): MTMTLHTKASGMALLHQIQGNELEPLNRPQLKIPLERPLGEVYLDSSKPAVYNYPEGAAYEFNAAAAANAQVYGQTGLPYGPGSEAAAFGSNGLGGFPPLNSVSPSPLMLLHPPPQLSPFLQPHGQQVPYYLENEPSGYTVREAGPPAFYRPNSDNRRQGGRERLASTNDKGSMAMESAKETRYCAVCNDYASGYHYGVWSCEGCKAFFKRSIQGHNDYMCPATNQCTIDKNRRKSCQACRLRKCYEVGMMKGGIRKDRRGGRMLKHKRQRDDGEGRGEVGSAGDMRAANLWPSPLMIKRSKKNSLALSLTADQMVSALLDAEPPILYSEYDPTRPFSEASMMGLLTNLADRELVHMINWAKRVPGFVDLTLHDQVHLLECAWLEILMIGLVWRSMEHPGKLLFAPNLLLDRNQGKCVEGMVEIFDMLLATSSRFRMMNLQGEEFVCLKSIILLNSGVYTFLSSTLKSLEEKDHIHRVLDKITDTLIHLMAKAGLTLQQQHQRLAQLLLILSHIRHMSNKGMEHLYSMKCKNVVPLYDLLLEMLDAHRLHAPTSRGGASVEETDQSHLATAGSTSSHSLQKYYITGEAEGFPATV

For `CCCCCCCC=O`, the AC50 (in general, the concentration at which the activity in the assay is half-maximal) is 27.9 µM (active) in assay [1], 25.7 µM (active) in assay [2] and 15.6 µM (active) in assay [3].

For `CC1(C)CC(N=C=O)CC(C)(CN=C=O)C1` (stereo not drawn), the result in assay [1], in assay [2] and in assay [3] was inactive.

Take `COc1cccc2c1C(=O)c1c(O)c3c(c(O)c1C2=O)C[C@@](O)(C(=O)CO)C[C@@H]3O[C@H]1C[C@H](N)[C@H](O)[C@H](C)O1`: the concentration at half-maximal activity (AC50) is 51.6 µM (active) in assay [4] and 68.2 µM (active) in assay [5].

As for `Cc1cccc(C)c1O`, the molecule was called inactive in assay [1], in assay [6], in [2], in [7] and in assay [3].

Consider `CCOc1ccc2c(c1)C(C)=CC(C)(C)N2`, for which the half-maximal activity concentration (AC50) in assay [1] was 34.5 µM (active). Besides, the outcome in assay [6], in assay [2] and in assay [7] was inactive.

For the molecule `CC1(C)NC(=O)NC1=O`, the molecule was classed as inactive in assay [1], in [6], in assay [2], in [7] and in assay [3].

Take `CCCCCC(=O)O`: the result in assay [1], in assay [2], in assay [7] and in [3] was inactive.

For the molecule `C[C@]12C=CC(=O)C=C1CC[C@@H]1[C@@H]2C(=O)C[C@@]2(C)[C@H]1CC[C@]2(O)C(=O)CO`, the result in [1], in assay [6], in assay [2], in assay [7] and in assay [3] was inactive.

As to `CNC(=O)[C@H]1O[C@@H](n2cnc3c(NCc4cc(Cl)ccc4OCc4cc(C)no4)ncnc32)[C@H](O)[C@@H]1N`, the molecule was classed as inactive in assay [1], in [6], in [2] and in assay [3].

Turning to `CC(C)c1ccc(C(=O)N=C(N)N)cc1S(C)(=O)=O`, the result in assay [8], in [9], in assay [10] and in [11] was inactive.

Regarding `Cc1ccc(C)c(C)c1`, the molecule was called inactive in [2] and in [3].

For `CCCCCCC(=O)OCC`, the molecule was called inactive in assay [1], in assay [2] and in assay [3].

In the case of `Cc1cccc([N+](=O)[O-])c1C`, the outcome in assay [1], in assay [6], in assay [2], in assay [7] and in assay [3] was inactive.

For the molecule `O=c1[nH]cc(F)c(=O)[nH]1`, the outcome in assay [1], in assay [2], in [7] and in [3] was inactive. The AC50 in [8] was 4.24 µM (active); in [9], 1.47 µM (active); in assay [10], 2.59 µM (active); in [11], 1.58 µM (active).

In the case of `COc1ccc(C)cc1N`, the result in assay [1], in [2] and in assay [3] was inactive.

On to `COc1cc(/C=C/C(=O)CC(=O)/C=C/c2ccc(O)c(OC)c2)ccc1O`, for which the outcome in assay [12] and in [13] was inactive. Further, the concentration at half-maximal activity (AC50) was 63 µM (active) in [4] and 93.8 µM (active) in assay [5].

As for `NCCO`, the molecule was called inactive in [1], in [6], in assay [2], in assay [7] and in assay [3].

Turning to `O=c1c(O)c(-c2ccc(O)c(O)c2)oc2cc(O)cc(O)c12`, the AC50 in [1] was 21.2 µM (active); in assay [2], 139 µM (active); in [7], 54.5 µM (active); in assay [3] it was 13.5 µM (active). In addition, the call in assay [6] was inactive.

Turning to `Cc1cc(=O)[nH]c(=S)[nH]1`, the call in assay [1], in [8], in [9], in assay [6], in assay [2] and in assay [7] was inactive. The molecule was called inactive in assay [10], in assay [3] and in [11].

As for `Cc1ccc(N(C)C)cc1`, the molecule was classed as inactive in [1], in assay [6], in assay [2], in assay [7] and in assay [3].

`COCCOCCOC`: the outcome in [1], in [6], in assay [2], in assay [7] and in assay [3] was inactive.
